Measured values from PubChem BioAssay AID1159580 (chemical genetic matrix, 2015).
“And” between values parts separate entries of the source, which are not always exact repeats. Identical values can stand only once. Among all 5,500 compounds or so, about 2,000 (36%) were called active. Inconclusive results (about 18%) are left out. No stated cut-off is given here; in the data, active means normalized growth mostly below about 0.91 (no sharp cut-off); inconclusive means no clear call, values can overlap the other calls; inactive means mostly above about 0.92. Some of the results follow.

Experiment: chemical genetic growth profiling, strain panel (AID 1159580);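 further: tested at 20 µM; growth read once vehicle control cultures reached saturation at 30 °C; 1 = growth at the plate median or of vehicle wells; lower values mean less growth of the strain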
Conditions: S. cerevisiae deletion strains, growth OD

Measured: normalized growth

COc1c2occc2cc2ccc(=O)oc12
inactive: locus YAL013W, strain DEP1, active compounds read low 0.992 | locus YAL021C, strain ccr4, active compounds read low 0.966 | locus YAL026C, strain drs2, active compounds read low 0.954 | locus YAL030W, strain snc1, active compounds read low 0.975 | locus YBL061C, strain skt5, active compounds read low 0.973 | locus YBR021W, strain FUR4, active compounds read low 1.08 | locus YBR023C, strain chs3, active compounds read low 0.926 | locus YBR171W, strain sec66, active compounds read low 0.945 | locus YBR229C, strain ROT2, active compounds read low 1.01 | locus YBR231C, strain swc5, active compounds read low 1.03 | locus YBR279W, strain paf1, active compounds read low 0.98 | locus YCL029C, strain bik1, active compounds read low 0.976 | locus YCL061C, strain MRC1, active compounds read low 0.931 | locus YCL069W, strain vba3, active compounds read low 0.96 | locus YCR088W, strain abp1, active compounds read low 0.998 | locus YDL005C, strain med2, active compounds read low 0.987 | locus YDL035C, strain GPR1, active compounds read low 0.956 | locus YDL040C, strain nat1, active compounds read low 0.995 | locus YDL074C, strain BRE1, active compounds read low 0.908 | locus YDL101C, strain DUN1, active compounds read low 0.958 | locus YDL134C, strain PPH21, active compounds read low 0.997 | locus YDL185W, strain tfp1, active compounds read low 0.928 | locus YDL192W, strain arf1, active compounds read low 0.969 | locus YDR001C, strain nth1, active compounds read low 0.983 | locus YDR069C, strain doa4, active compounds read low 0.964 | locus YDR101C, strain arx1, active compounds read low 0.993 | locus YDR137W, strain rgp1, active compounds read low 0.954 | locus YDR150W, strain NUM1, active compounds read low 0.952 | locus YDR159W, strain sac3, active compounds read low 1.02 | locus YDR162C, strain NBP2, active compounds read low 0.931 | locus YDR297W, strain sur2, active compounds read low 0.978 | locus YDR318W, strain mcm21, active compounds read low 0.953 | locus YDR334W, strain swr1, active compounds read low 0.919 | locus YDR335W, strain msn5, active compounds read low 0.982 | locus YDR388W, active compounds read low 0.985 | locus YDR392W, strain spt3, active compounds read low 0.852 | locus YDR502C, strain sam2, active compounds read low 0.957 | locus YEL003W, strain gim4, active compounds read low 0.988 | locus YEL037C, strain rad23, active compounds read low 0.944 | locus YEL061C, strain CIN8 (second series), active compounds read low 0.981 | locus YEL061C, strain CIN8, active compounds read low 0.999 | locus YER015W, strain faa2, active compounds read low 0.965 | locus YER016W, strain bim1, active compounds read low 1 | locus YER110C, active compounds read low 0.948 | locus YER111C, strain swi4, active compounds read low 0.973 | locus YER155C, strain BEM2 (second series), active compounds read low 0.866 | locus YER155C, strain BEM2, active compounds read low 1.03 | locus YER167W, strain BCK2, active compounds read low 0.982 | locus YFR010W, strain ubp6, active compounds read low 0.94 | locus YGL078C, strain dbp3, active compounds read low 0.99 | locus YGL086W, strain mad1, active compounds read low 0.961 | locus YGL167C, strain pmr1, active compounds read low 0.998 | locus YGL173C, strain kem1, active compounds read low 0.973 | locus YGL227W, strain vid30, active compounds read low 0.988 | locus YGL240W, strain doc1, active compounds read low 0.99 | locus YGL248W, strain PDE1, active compounds read low 0.999 | locus YGL253W, strain hxk2, active compounds read low 0.942 | locus YGR078C, strain PAC10, active compounds read low 0.922 | locus YGR135W, strain pre9, active compounds read low 0.935 | locus YGR229C, strain SMI1, active compounds read low 0.948 | locus YGR252W, strain gcn5, active compounds read low 0.817 | locus YHR013C, strain ard1, active compounds read low 0.935 | locus YHR027C, strain rpn1, active compounds read low 0.956 | locus YHR030C, strain SLT2, active compounds read low 0.995 and 1.02 | locus YHR079C, strain IRE1 (second series), active compounds read low 0.992 | locus YHR079C, strain IRE1, active compounds read low 1.03 | locus YHR094C, strain hxt1, active compounds read low 0.988 | locus YHR129C, strain ARP1, active compounds read low 0.996 | locus YHR200W, strain rpn10, active compounds read low 0.928 | locus YIL066C, strain RNR3, active compounds read low 0.933 | locus YIL073C, strain SPO22, active compounds read low 0.865 | locus YIL125W, strain kgd1, active compounds read low 1 | locus YIR030C, strain dcg1, active compounds read low 0.998 | locus YJL095W, strain BCK1 (second series), active compounds read low 0.982 | locus YJL095W, strain BCK1, active compounds read low 0.911 and 1.02 | locus YJL115W, strain asf1, active compounds read low 0.943 | locus YJL129C, strain trk1, active compounds read low 0.987 | locus YJL134W, strain LCB3, active compounds read low 0.985 | locus YJL154C, strain vps35, active compounds read low 0.984 | locus YJL164C, strain tpk1, active compounds read low 0.945 | locus YJL166W, strain qcr8, active compounds read low 0.943 | locus YJL168C, strain set2, active compounds read low 0.985 | locus YJL187C, strain SWE1 (second series), active compounds read low 0.974 | locus YJL187C, strain SWE1, active compounds read low 0.976 | locus YJR043C, strain POL32, active compounds read low 0.953 | locus YJR066W, strain TOR1, active compounds read low 0.969
active: locus YBR009C, strain hhf1, active compounds read low 0.878 | locus YCL011C, strain gbp2, active compounds read low 0.88 | locus YCL016C, strain dcc1, active compounds read low 0.888 | locus YDR195W, strain ref2 1.17 [resistant] | locus YHR142W, strain chs7, active compounds read low 0.856 | locus YJL092W, strain hpr5, active compounds read low 0.917
